Here are results for 16 molecules from PubChem BioAssay (NCATS).

One assay deals with TAB113. Kind of assay: qHTS profiling for inhibitors of Plasmodium falciparum proliferation (AID 504749). Also: potency is read from the fitted curve at half-maximal effect. The following applies: P. falciparum in erythrocytes, SYBR Green DNA, 72 h; series mostly up to 28.7 µM. In short, it runs like this:
(§1)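 Fluorescence of SYBR Green-bound parasite DNA, read at 485/535 nm, served as the growth measure. Infected erythrocytes were cultured with compound 72 h; artemisinin (0.29 uM) and DMSO wells defined the normalization range.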

In another assay the test system is TAB165. Described as above. The following applies: P. falciparum in erythrocytes, SYBR Green DNA, 72 h; series mostly up to 28.7 µM. In a few lines: as §1
The test system of the next assay is W2. The description is as above. The following applies: P. falciparum in erythrocytes, SYBR Green DNA, 72 h; series mostly up to 28.7 µM. In short, it runs like this:
as §1

For another assay, the system named is CRL-7250. The assay is described as follows: Cytotoxic Profiling of Annotated Libraries Using Quantitative High-Throughput Screening (AID 1296008). Also: potency is read from the fitted curve at half-maximal effect. As to max response: % is scaled to controls: 0 for no effect and ±100 for the full control effect. The following applies: Five cell lines viability, CellTiter-Glo ATP luminescence, 48-72 h; max response: stronger effect = lower value. In short, it runs like this: (§2)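 Compounds were pin-transferred onto cells and incubated 48 or 72 hr at 37 degree Celsius, 95% humidity. CellTiter-Glo was added, plates sat 10 min at room temperature, then ATP-coupled luminescence was imaged as the viability read-out.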
(In general: ATP-based viability assays read luminescence as a measure of living cells.)

For the next assay, the system named is HEK293. The description is as above. The following applies: Five cell lines viability, CellTiter-Glo ATP luminescence, 48-72 h; max response: stronger effect = lower value. In short, it runs like this: as §2
In assay [1] the test system is HaCat. Described as above. The following applies: Five cell lines viability, CellTiter-Glo ATP luminescence, 48-72 h; max response: stronger effect = lower value. In short, it runs like this: as §2
The test system of the next assay is KB-3-1. The assay is described as above. The following applies: Five cell lines viability, CellTiter-Glo ATP luminescence, 48-72 h; max response: stronger effect = lower value. In short, it runs like this:
as §2

Another assay has as its system NIH3T3. Described as above. The following applies: Five cell lines viability, CellTiter-Glo ATP luminescence, 48-72 h; max response: stronger effect = lower value. In a few lines: as §2
The next assay relates to HEK293T. The assay is described as follows: qHTS assay to identify novel small-molecules to repurpose for Merkel cell carcinoma treatment (AID 1296009). The following applies: MCC and control cell lines, CellTiter-Glo viability, 72 h; at 44.8 µM (top of the series) unless noted. In short, it runs like this:
(§3)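 Luminescence from CellTiter-Glo, read 10 min after addition at room temperature, reported viability following a 72 hr, 37 degree celsius treatment with NPC or MIPE compounds in titration; values normalized to plate controls.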

Assay [2] relates to HACAT. The description is as above. The following applies: MCC and control cell lines, CellTiter-Glo viability, 72 h; at 44.8 µM (top of the series) unless noted. In a few lines: as §3

Structures are written as SMILES. Where “and” joins values, the source holds several entries; their conditions need not be identical. Equal values may be shown once. Records with an inconclusive call do not appear. Values without a mark were called inactive. Calls of active or inactive are those of the source. Calls follow the shape of the dose curve; as a rule, active = well fitted inhibition curve with a large enough effect; inconclusive = small, poorly fitted or top-dose-only effect; inactive = flat fitted curve, though single readings scatter.
Also: nearly all actives have a fitted effect of over 60% in size.

On to `CCn1cc(C(=O)O)c(=O)c2cnc(N3CCNCC3)nc21`, for which the Potency result with TAB113, with TAB165 and in the assay with W2 was “inactive” each time. The figures for the max response with CRL-7250, in the assay on HaCat [1] and in the assay with KB-3-1 were -6.3%, -4.47% and -0.342%, respectively. Moreover, the molecule was called inactive in the assay with HEK293, in the assay with NIH3T3 and with HEK293T.

For `CCCn1cnc2c1c(=O)n(CCCCC(C)=O)c(=O)n2C`, the Potency result with TAB113 and in the assay on TAB165 was “inactive” each time. Besides, in the assay on W2, the Potency was 15.1 µM (active). Further, the max response with CRL-7250 is -5.12%; in the assay on HEK293, -11.1%; in the assay with HaCat [1], -0.92%; in the assay on NIH3T3, -3.42%.

As to `CC12CCC(CC1)C(C)(C)O2`, the Potency entry in the assay on TAB113, with TAB165 and in the assay on W2 was “inactive” throughout. Besides, the max response is 3.08% with CRL-7250 and -2.38% with HaCat [1]. Moreover, the molecule was called inactive with HEK293, with NIH3T3 and in the assay with HEK293T.

For the molecule `O=c1[nH]c(=O)c2[nH]c(=O)[nH]c2[nH]1`, the Potency result with TAB165 and in the assay on W2 was “inactive” in each case. The max response is -3.74% in the assay on CRL-7250; -1.57% in the assay with HEK293; 1.96% in the assay with HaCat [1]; 23.1% and -16.9% with KB-3-1. Also, the molecule was called inactive with NIH3T3.

On to `Cc1cc(O)cc2c1O[C@](C)(CCC[C@H](C)CCC[C@H](C)CCCC(C)C)CC2`, for which the Potency entry with TAB113, in the assay on TAB165 and in the assay on W2 was “inactive” each time. The figures for the max response with CRL-7250 and in the assay on HEK293 were -1.48% and 2.12%, respectively. Moreover, the molecule was classed as inactive in the assay on HaCat [1], in the assay with NIH3T3 and with HACAT [2].

In the case of `O=C1O[C@H]([C@@H](O)CO)C(O)=C1O`, the Potency result in the assay with TAB113, with TAB165 and in the assay on W2 was “inactive” each time. Also, in the assay with CRL-7250, the max response is 0.399%. For the same molecule, the molecule was classed as inactive in the assay on HEK293, in the assay with HaCat [1], in the assay on NIH3T3, in the assay on HACAT [2] and with HEK293T.

For `CC(=O)CCC(=O)O`, the Potency result in the assay with TAB113, in the assay with TAB165 and in the assay on W2 was “inactive” each time. Moreover, the max response in the assay with CRL-7250 was -8.02%. The outcome in the assay with HEK293, in the assay with HaCat [1], in the assay on NIH3T3, with HACAT [2] and in the assay on HEK293T was inactive.

`Nc1nc2c(ncn2CCC(CO)CO)c(=O)[nH]1`: the Potency result with TAB113, with TAB165 and in the assay on W2 was “inactive” in each case. Further, the max response in the assay with CRL-7250 was -22.4% and -4.66%; in the assay on HEK293, -4.76% and -4.47%; with NIH3T3, 1.75%. For the same molecule, the molecule was classed as inactive in the assay on HaCat [1], in the assay on NIH3T3 and with HACAT [2].

Consider `Oc1cccc(O)c1`, for which the Potency result in the assay with TAB113, in the assay with TAB165 and with W2 was “inactive” each time. In addition, the max response in the assay with CRL-7250 is -6.09%. Also, the result with HEK293, in the assay on HaCat [1], in the assay on NIH3T3, with HACAT [2] and in the assay with HEK293T was inactive.

Take `Cc1c(Cl)cccc1Nc1ccccc1C(=O)O`: the Potency result in the assay on TAB113 and in the assay with TAB165 was “inactive” throughout. For the same molecule, the Potency with W2 was 9.53 µM (active). Also, the call in the assay with CRL-7250, in the assay on HEK293, in the assay on HaCat [1], with NIH3T3, in the assay on HACAT [2] and in the assay with HEK293T was inactive.

`OCC(CO)N[C@H]1C[C@](O)(CO)[C@@H](O)[C@H](O)[C@H]1O`: the max response in the assay with CRL-7250 was -4.94%; in the assay on NIH3T3, 3.34%. The result in the assay on HEK293, in the assay with HaCat [1], with HACAT [2] and in the assay with HEK293T was inactive.

In the case of `CC1(C)[C@@H]2CC[C@@]1(C)C(=O)C2`, the Potency entry in the assay on TAB113, with TAB165 and with W2 was “inactive” throughout. Moreover, the call in the assay on CRL-7250, with HEK293, with HaCat [1], in the assay with HACAT [2] and with HEK293T was inactive. For the same molecule, in the assay on NIH3T3, the max response was -6.56%.

For `NS(=O)(=O)c1cc2c(cc1Cl)NC(CSCc1ccccc1)=NS2(=O)=O`, the Potency result in the assay on TAB113, in the assay with TAB165 and in the assay on W2 was “inactive” in each case. Besides, the max response in the assay with CRL-7250 is -1.78%; with HaCat [1], -9.13%; in the assay on KB-3-1 it was 1.03%. Further, the outcome with HEK293, with NIH3T3 and in the assay with HEK293T was inactive.

In the case of `COc1ccc2cc1Oc1cc3c(cc1OC)CC[N+](C)(C)[C@H]3Cc1ccc(cc1)Oc1c(OC)c(OC)cc3c1[C@@H](C2)[N+](C)(C)CC3`, the molecule was classed as inactive with CRL-7250, with HEK293, in the assay with NIH3T3 and in the assay on HEK293T. Moreover, the max response with HaCat [1] is 0.882%.

As to `Cc1ccc2nc(N)[nH]c(=O)c2c1Sc1ccncc1`, the Potency with TAB165 is 2 µM (active); in the assay with HEK293, 8.2 µM (active); with HaCat [1] it was 1.33 µM (active) and 2.59 µM (active); in the assay with NIH3T3, 2.37 µM (active) and 6.51 µM (active). Besides, the max response was -27% and -23.5% with CRL-7250; -5.1% with KB-3-1.

In the case of `Cc1cc(CC(=O)O)n(C)c1C(=O)c1ccc(Cl)cc1`, the Potency result in the assay with TAB113, in the assay on TAB165 and with W2 was “inactive” throughout. Moreover, the call in the assay on CRL-7250, with HEK293 and with HEK293T was inactive. For the same molecule, the max response with HaCat [1] was -1.31%; in the assay on KB-3-1, -2.26% and -15.1%; with NIH3T3 it was -0.54%.
